HEK293 tox: Cytotoxic Profiling in HEK 293 Cell Line of Diverse Libraries Using Quantitative High-Throughput Screening | HEK 293 viability, ATP luminescence (CellTiter-Glo), 48-72 h | Potency, µM (doses to about 115 µM), usual class: inhibitors | 94,000 compounds, 6.6% hits; also: nearly all actives have a fitted effect of over 60% in size
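qHTS cytotoxicity; HEK 293, 250 cells/well; compound pinned; 48 or 72 hr, 37 degree Celsius, 5% CO2, 95% humidity; CellTiter-Glo, 10 min RT; luminescence (ATP).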
FLuc inh: Firefly luciferase inhibition profiling of diverse chemical library using quantitative high-throughput screening; Luciferin 4-monooxygenase (Photinus pyralis), P08659; purified P. pyralis luciferase, luminescence, biochemical; Potency, µM (highest dose often 115 µM), hits mostly inhibitors; 76,000 compounds, 2.5% hits; also: nearly all actives have a fitted effect of over 65% in size
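FLuc 10nM, D-luciferin 10uM, ATP 10uM, Mg acetate 10mM, Tris acetate pH 7.5, Tween/BSA; cpd qHTS; enzyme added last; CCD luminescence.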
GPT2 inh: Primary qHTS assay for inhibitors of Glutamate pyruvate transaminase 2 (GPT2) | Recombinant GPT2, coupled pyruvate oxidase/HRP Amplex Red fluorescence | Potency, µM (top dose mostly 57.7 µM), most hits filed as inhibitors | 100,000 compounds, 0.25% hits; also: nearly all actives have a fitted effect of over 60% in size
Target sequence (Q8TD30 whole entry, looked up): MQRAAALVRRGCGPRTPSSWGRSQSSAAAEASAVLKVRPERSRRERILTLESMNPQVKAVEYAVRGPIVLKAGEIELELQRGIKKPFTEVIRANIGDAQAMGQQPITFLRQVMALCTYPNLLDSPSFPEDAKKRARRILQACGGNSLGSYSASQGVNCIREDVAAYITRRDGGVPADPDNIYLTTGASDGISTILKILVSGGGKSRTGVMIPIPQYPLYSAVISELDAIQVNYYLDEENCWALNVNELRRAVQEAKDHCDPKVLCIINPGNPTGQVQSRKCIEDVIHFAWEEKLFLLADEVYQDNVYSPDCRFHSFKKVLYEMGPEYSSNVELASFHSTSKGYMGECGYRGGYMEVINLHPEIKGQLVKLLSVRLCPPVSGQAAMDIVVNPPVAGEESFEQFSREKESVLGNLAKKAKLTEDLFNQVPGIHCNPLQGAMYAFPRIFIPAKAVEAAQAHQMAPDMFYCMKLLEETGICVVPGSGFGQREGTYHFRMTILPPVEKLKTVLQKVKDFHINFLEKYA
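Fluorescence of coupled pyruvate oxidase/HRP/Amplex Red system (50uM Amplex, 30 min, dark) reports pyruvate formed by GPT2. Enzyme reaction: 10ng/uL GPT2, 2mM L-alanine, 250uM a-KG, 30 min room temperature, pH 7.5; 50uM AOA control.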
NIH3T3 tox: Cytotoxic Profiling in NIH 3T3 Cell Line of Diverse Libraries Using Quantitative High-Throughput Screening; Potency, µM (series often up to 96.7 µM), hits mostly inhibitors; NIH 3T3 viability, CellTiter-Glo ATP luminescence, 48-72 h; AID 1345082, 2018; 94,000 compounds, 4.3% hits; also: nearly all actives have a fitted effect of over 55% in size
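Cytotoxicity was measured by CellTiter-Glo ATP luminescence after 48 or 72 h compound exposure at 37 °C. Mouse NIH 3T3 fibroblasts were seeded at 400 cells/well and dosed by 23 nL pin transfer.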
NPR1 antag: Natriuretic polypeptide receptor (hNpr1) antagonism - Primary qHTS; Atrial natriuretic peptide receptor 1 (Homo sapiens), P16066; 76,000 compounds, 1.6% hits; AID 1347048, 2019; Potency, µM (highest dose often 46.3 µM), actives largely listed as inhibitors; HEK293 hNpr1 GloSensor cGMP, ANP-stimulated luminescence; calls by dose curve; also: nearly all actives have a fitted effect of over 60% in size
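HEK293 cells stably expressing human Npr1 and cGMP GloSensor pGS-40F, loaded 2 h with 2% GloSensor reagent, given compound 30 min at room temperature. Luminescence read before and 20 min after 0.1 nM hNppA.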
A number is an active result; – = inactive; ? = inconclusive; · = no result given; ! = a repeat was not active. The list is not random: actives were taken first. Their share in the collection is about 10%. Unless noted, calls follow the shape of the dose curve; as a rule, active = well fitted curve in the direction sought with a large enough effect; inconclusive = small, poorly fitted or top-dose-only effect, or another doubt; inactive = no such curve, though single readings can be large; an effect the other way counts as inactive or inconclusive.

SMILES	HEK293 tox	FLuc inh	GPT2 inh	NIH3T3 tox	NPR1 antag
COc1ccccc1CNC(=O)C1CCN(C(=O)c2nnn3c2COC(c2ccc(C)cc2)C3)CC1 (stereo unspecified)	–	18µM	–	–	–
Cc1ccc(C2Cn3cnc(C(=O)N4CCC(C(=O)NCc5ccccc5)CC4)c3CO2)cc1 (stereo unspecified)	?	39.8µM	–	–	–
Cc1ccc(NC(=O)c2nc3sccn3c2-c2ccc(F)cc2)cc1	?	·	–	?	·
O=C(Nc1ccccc1F)NC1CCN(Cc2cccc(-c3cccs3)c2)CC1	25.1µM	·	–	25.1µM	·
COc1ccc(C(=O)N2CCC3(CC2)CC(=O)c2ccc(Cl)cc2O3)cc1	50µM	–	?	?	–
CN1N=C(N)c2cn([C@@H]3O[C@H](COP(=O)(O)O)[C@@H](O)[C@@H]3O)c3ncnc1c23	·	·	14µM	·	·
Cc1cc(C)cc(-c2ccc(CN3CCCC(N[S+](=O)([O-])c4ccccc4)C3)cc2)c1 (stereo unspecified)	45µM	·	–	?	·
O=[N+]([O-])c1cccc(-c2noc([C@@H]3Cc4nc[nH]c4CN3Cc3cccs3)n2)c1	?	–	–	79µM	?
Cc1cccc(-n2nc(C)c(CCC(=O)N(C)C(C)C)c2Oc2ccccc2C)c1	?	–	–	28.2µM	?
COc1ncccc1-c1ncc2c(n1)OCCN(c1ccccc1)C2=O	–	–	–	?	–
CC(C)c1noc(C2CCCN(C(=O)CC3CCCCC3)CCC(=O)NCC2)n1 (stereo unspecified)	?	–	–	–	–
COc1ccccc1CNC(=O)CNC(=O)c1cccc(-c2ccc(C(F)(F)F)cc2)c1	35.5µM	·	–	?	·
O=[S+]([O-])(NC1CCN(Cc2ccc(-c3ccsc3)cc2)C1)c1cccs1 (stereo unspecified)	39.8µM	·	–	35.5µM	·
CCOc1ccc(C(=O)N2CCN(c3cc(-c4ccc(OC)cc4)[nH]n3)CC2)cc1	?	–	–	?	–
O=C(NC1CC1)C1CCCN(Cc2cccc(-c3ccc(F)cc3F)c2)C1 (stereo unspecified)	40µM	·	–	?	·
O=C(NCC1CCCCCC1)c1nc2cccnc2n(CCc2ccccc2)c1=O	?	·	–	35µM	·
Cc1ccnn1CCC(=O)N1CCC2(CC1)c1nc[nH]c1CCN2CC(C)C	–	–	–	–	–
O=C(C[C@@H]1CCNC[C@@H]1Cc1cc(CC2CCCCC2)on1)NCc1cccnc1	–	–	–	?	–
Cc1ccc(-c2c(C(=O)NCc3ccc(F)cc3)nc3sccn23)cc1	?	·	–	?	·
CCOc1ccccc1C1NC(=O)N(CC(=O)Nc2ccc(F)cc2)C2=C1C(=O)OC2 (stereo unspecified)	–	–	–	?	–
CC(=O)N1CCC(NC[C@H]2O[C@@H]3C[C@@H](CC(=O)NC(C)C)O[C@@H]3[C@@H]2O)CC1	–	–	–	–	–
COCCNc1ncc(-c2ccncc2)c2c1OCC2	–	–	–	?	–
Cc1ccc2nc(C3CCCN(CC4CCCC4)C3)[nH]c(=O)c2c1 (stereo unspecified)	71µM!	–	–	?	–
Cc1ccccc1N(C)C1CN(Cc2ccc(C(F)(F)F)cc2)C1	100µM	·	–	?	·
Nc1nc(C2CC(N)C2)cc(N2CCCN(Cc3cccs3)CC2)n1 (stereo unspecified)	45µM	–	?	?	–
SMILES	HEK293 tox	FLuc inh	GPT2 inh	NIH3T3 tox	NPR1 antag
O=C(NCc1ccccc1)c1nc2sccn2c1-c1cccc(C(F)(F)F)c1	–	·	–	–	·
CCCn1cc(-c2ccnc(NC3CCN(Cc4ccccn4)CC3)n2)c(C)n1	28µM	–	–	?	–
CN(C)Cc1ccc2c(c1)c(OC(C)(C)C(=O)NC1CC1)nn2Cc1ccccc1	–	–	–	?	–
CC(C)NC(=O)c1nc(-c2ccsc2)c2cnccn12	?	–	–	?	–
CN1CCC(CN2CCC3(CC2)OCCN(c2ccc(F)cc2)C3=O)CC1	?	–	–	?	–
COc1ccccc1-c1cccc(CN2CCCC(C(=O)N3CCCC(C)C3)C2)c1 (stereo unspecified)	40µM	·	–	?	·
NC(=O)c1ccc(S(=O)(=O)N2CC[C@@H](CC(=O)O)[C@@H](CC3=NCCc4ccccc43)C2)cc1	–	–	–	–	–
CC(=O)NCCC(=O)N1CCC(n2c(=O)[nH]c3ccccc32)CC1	–	·	–	–	·
Cc1ccc(-c2ccccc2CN2CCC(C(=O)NCC3CCCCC3)CC2)cc1Cl	–	·	·	–	·
COC(=O)[C@@H]1Cc2c([nH]c3ccccc23)[C@H]2C[C@@H](NCCNC(C)=O)C[C@@H](c3ccc(-c4ccccc4)cc3)N21	40µM	–	–	?	–
CC(C)N1C[C@@H]2C[C@H]1C(=O)N(Cc1ccc(OC(F)(F)F)cc1)c1ccccc1O2	70.8µM	–	–	?	–
O=C(NCCc1ccc(Cl)cc1)c1ccc2nnc(-c3ccc(Cl)cc3)n2c1	?	·	–	?	·
CCN1CCN(C(=O)c2ccc3nc(-c4cccnc4Cl)oc3c2)CC1	–	·	–	–	·
CCOc1cc(C(=O)NC2CCN(c3cc(-c4ccccc4)[nH]n3)CC2)cc(OCC)c1OCC	45µM	–	–	?	–
COc1ccc(C(=O)NC[C@H]2Cn3c(-c4ccc(Cl)cc4)cnc3CO2)cc1	100µM	?	–	?	?
COc1ccc(-c2[nH]nc3ncc(-c4cccc(F)c4)nc23)c(C)c1	?	–	–	?	–
CC(C)c1cccc(NC(=O)c2ccc3c(c2)N(C)C2CCCCN2C3=O)c1 (stereo unspecified)	28µM	–	–	?	–
COc1ccccc1CNC(=O)c1cc(-c2ccccc2F)nc2c1cnn2C	?	·	·	25µM	·
COCC(=O)N1C[C@H](NC(=O)c2nc3ccccc3n(C)c2=O)[C@@H](C2CC2)C1	–	–	–	–	–
O=C(NCC1CCCO1)C1CCN(C(=O)c2ncn3c2COC(c2ccc(F)cc2)C3)CC1 (stereo unspecified)	–	39.8µM	–	–	–
COc1ccc(CN2Cc3[nH]nc(-c4ccnn4C)c3CC2=O)cc1	112µM	–	–	?	–
CN(C)c1ccc(CN2CC[C@H](c3nc4ccc(C#N)cc4[nH]3)C2)cc1	?	–	–	?	–
Cc1ccccc1-c1cc(-c2c(C)noc2C)c2cncn2c1	44.7µM	–	–	?	–
COc1ccc(NC(=O)Cn2nc3n(c2=O)CCCC3)cc1Cl	?	–	–	–	–
CC(Cc1ccc2c(c1)OCO2)CN1CCC(CO)(CN2CCCC2)CC1 (stereo unspecified)	?	–	–	40µM	–
COc1ccc(CC2CCOC3(CCN(C(=O)CC(C)C)CC3)C2)cc1 (stereo unspecified)	?	–	–	?	?
